# Laboratory results taken from article PMC12864922, “TDP-43 directly inhibits mRNA accumulation in neurites through modulation of mRNA stability”.
# The full ranking holds about 9,900 sequences; the median of “r (bound/input frequency ratio)” is about 0.7, and the highest 2% start at about 6.5. For the sample, the highest values were picked, then their nearest neighbours and some sequences at random.
# B1: ENSMUSG00000043670.175|Diras1 (ssRNA)
# RNA: GGGAGUUCUACAGUCCGACGAUCGCUUCGAUAUCCGCAUGCUAAGUCCCUGUGUGCGGUGAUAGGACUAGUGGCUGCUGCCCUAGGGCUCUGACAGAAUCUGAGCCUCUUUGCUGGUCAUGUGUACUCUGGAGACUGUCCCCCAUGUCUGCCCUGAGUUACGGAGCCCCUGUGGUAUCUGCGAGACUGUCCAGGAGACUUGAGUGGCUCCUGGGCCUGUGUCCCACCCAGAUGAGGGUGACUUAGAAUUCUGUGUUUAUGUGCCUGUGUGUGUGGAUGGGUGUGUGUCUGUCUUGGGAUGGGGCUCUUGCGGUCGCACUAGUGUGGAAUUCUCGGGUGUCAAGG
# B2: ENSMUSG00000043670.181|Diras1 (ssRNA)
# RNA: GGGAGUUCUACAGUCCGACGAUCGCUUCGAUAUCCGCAUGCUACCCUAGGGCUCUGACAGAAUCUGAGCCUCUUUGCUGGUCAUGUGUACUCUGGAGACUGUCCCCCAUGUCUGCCCUGAGUUACGGAGCCCCUGUGGUAUCUGCGAGACUGUCCAGGAGACUUGAGUGGCUCCUGGGCCUGUGUCCCACCCAGAUGAGGGUGACUUAGAAUUCUGUGUUUAUGUGCCUGUGUGUGUGGAUGGGUGUGUGUCUGUCUUGGGAUGGGGUGUUCUUGCACCACUUUGUGUUCUUAGUGAGACCACCUCUUGCGGUCGCACUAGUGUGGAAUUCUCGGGUGUCAAGG
# B3: ENSMUSG00000043670.182|Diras1 (ssRNA)
# RNA: GGGAGUUCUACAGUCCGACGAUCGCUUCGAUAUCCGCAUGCUAGGCUCUGACAGAAUCUGAGCCUCUUUGCUGGUCAUGUGUACUCUGGAGACUGUCCCCCAUGUCUGCCCUGAGUUACGGAGCCCCUGUGGUAUCUGCGAGACUGUCCAGGAGACUUGAGUGGCUCCUGGGCCUGUGUCCCACCCAGAUGAGGGUGACUUAGAAUUCUGUGUUUAUGUGCCUGUGUGUGUGGAUGGGUGUGUGUCUGUCUUGGGAUGGGGUGUUCUUGCACCACUUUGUGUUCUUAGUGAGACCACAGUGUACUCUUGCGGUCGCACUAGUGUGGAAUUCUCGGGUGUCAAGG
# B4: ENSMUSG00000043670.180|Diras1 (ssRNA)
# RNA: GGGAGUUCUACAGUCCGACGAUCGCUUCGAUAUCCGCAUGCUACUGCUGCCCUAGGGCUCUGACAGAAUCUGAGCCUCUUUGCUGGUCAUGUGUACUCUGGAGACUGUCCCCCAUGUCUGCCCUGAGUUACGGAGCCCCUGUGGUAUCUGCGAGACUGUCCAGGAGACUUGAGUGGCUCCUGGGCCUGUGUCCCACCCAGAUGAGGGUGACUUAGAAUUCUGUGUUUAUGUGCCUGUGUGUGUGGAUGGGUGUGUGUCUGUCUUGGGAUGGGGUGUUCUUGCACCACUUUGUGUUCUUAGUGACUCUUGCGGUCGCACUAGUGUGGAAUUCUCGGGUGUCAAGG
# B5: ENSMUSG00000043670.176|Diras1 (ssRNA)
# RNA: GGGAGUUCUACAGUCCGACGAUCGCUUCGAUAUCCGCAUGCUAUGUGUGCGGUGAUAGGACUAGUGGCUGCUGCCCUAGGGCUCUGACAGAAUCUGAGCCUCUUUGCUGGUCAUGUGUACUCUGGAGACUGUCCCCCAUGUCUGCCCUGAGUUACGGAGCCCCUGUGGUAUCUGCGAGACUGUCCAGGAGACUUGAGUGGCUCCUGGGCCUGUGUCCCACCCAGAUGAGGGUGACUUAGAAUUCUGUGUUUAUGUGCCUGUGUGUGUGGAUGGGUGUGUGUCUGUCUUGGGAUGGGGUGUUCUCUCUUGCGGUCGCACUAGUGUGGAAUUCUCGGGUGUCAAGG
# B6: ENSMUSG00000043670.177|Diras1 (ssRNA)
# RNA: GGGAGUUCUACAGUCCGACGAUCGCUUCGAUAUCCGCAUGCUACGGUGAUAGGACUAGUGGCUGCUGCCCUAGGGCUCUGACAGAAUCUGAGCCUCUUUGCUGGUCAUGUGUACUCUGGAGACUGUCCCCCAUGUCUGCCCUGAGUUACGGAGCCCCUGUGGUAUCUGCGAGACUGUCCAGGAGACUUGAGUGGCUCCUGGGCCUGUGUCCCACCCAGAUGAGGGUGACUUAGAAUUCUGUGUUUAUGUGCCUGUGUGUGUGGAUGGGUGUGUGUCUGUCUUGGGAUGGGGUGUUCUUGCACCCUCUUGCGGUCGCACUAGUGUGGAAUUCUCGGGUGUCAAGG
# B7: ENSMUSG00000031028.287|Tub (ssRNA)
# RNA: GGGAGUUCUACAGUCCGACGAUCGCUUCGAUAUCCGCAUGCUAGGCUGGAUUGAUGUAAAUGGAAGUAGUACUUUAAGAAAGCUCUAGAUUUCCCAGGUUGGACACUCGACGAAAGGCACACCUGCUGCAGCAGGUUCUGACACACCUGAGCCAUACAUUGCCAUCAGAGAACCCUCAGCGAGGUAGCCUUUGUUUACAGUCUAGUUUCUAGAGGGCAGUAGGACUUCCAUGCUGGGGCUGGCCUAUCUCCUGAUGAAAGAUUACAGUGCCAUCUCCUUCCCAUAGUUCUGUGUCUGCCCUCCCUCUUGCGGUCGCACUAGUGUGGAAUUCUCGGGUGUCAAGG
# B8: ENSMUSG00000029636.242|Wasf3 (ssRNA)
# RNA: GGGAGUUCUACAGUCCGACGAUCGCUUCGAUAUCCGCAUGCUACAUUGUGUCAGUUGACAGGGAAUGCCUGUGGGAUAAUUAAAAAUGGUUUUUGCUCAUGAGUUUGGGAUGUCACCCAGCCGCCCACAUCGCCUGCUAUGUGUGUGGACGCCUGUCCGCUUGGCCAGCUAUCCUGUAACACCUGCCAGUAGUAGGUUUUCCUCAUGUCACUAUGACAGUGAAAGCCCAUGUGCAAGCCCCUCCCUACGCCCUGCUUUGGCGUGUGUCUGAGUGCUCUGUGCUGCGCCAUGGCCAUCCUGGAGCUCUUGCGGUCGCACUAGUGUGGAAUUCUCGGGUGUCAAGG
# B9: ENSMUSG00000028439.73|Fam219a|190:194 (ssRNA)
# RNA: GGGAGUUCUACAGUCCGACGAUCGCUUCGAUAUCCGCAUGCUAGUAAGCGUUGGGUGAAGGGAUCACAGGGCCGGAAGGUUGGCCCCAGCCAGUGAAGCCAUGAAUCCCCCCCAAGCCCGGCUUGGAAAGGAAGGAAAGGGGUUUUGAGAAGAAAAGGAUCCAAGCAAUGGGGGCAGUUCUCACACCUCAGAGCCCCUCUCCCCAAACCCUGUGCCAGCCCAUAUACCUAUUACACAUUUCCCCUCAUCUCCAGAUGGGAAGCCUGGCAGCGCUGUCCAAAGGGAUACUGUCUCUCCAUUAGACUCUUGCGGUCGCACUAGUGUGGAAUUCUCGGGUGUCAAGG
# Target: TDP-43 (Homo sapiens, UniProt Q13148 1-414)
# Sequence (Q13148 whole entry): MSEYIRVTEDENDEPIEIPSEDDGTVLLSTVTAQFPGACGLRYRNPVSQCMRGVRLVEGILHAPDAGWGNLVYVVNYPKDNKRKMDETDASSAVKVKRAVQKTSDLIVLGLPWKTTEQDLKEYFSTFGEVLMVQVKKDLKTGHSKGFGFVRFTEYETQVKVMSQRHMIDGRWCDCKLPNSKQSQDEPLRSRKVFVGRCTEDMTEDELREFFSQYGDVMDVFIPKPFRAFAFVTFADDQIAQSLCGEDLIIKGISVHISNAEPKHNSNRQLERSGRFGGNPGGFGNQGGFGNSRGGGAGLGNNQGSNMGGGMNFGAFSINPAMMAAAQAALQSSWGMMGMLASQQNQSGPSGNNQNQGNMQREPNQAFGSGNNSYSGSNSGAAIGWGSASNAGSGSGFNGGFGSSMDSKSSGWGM
# Assay: RNA Bind-n-Seq with designed 260-mer pool; 25 mM Tris-HCl, 150 mM KCl, 3 mM MgCl2, BSA (printed 500 mg/mL), 20 units/mL SUPERase IN; pH not stated; 500 nM RNA pool, 1 h, 4 C; TDP-43 5, 50, 500 nM; high values mean tight binding
# Settings: protein: recombinant; tags: SBP (GST cleaved off with PreScission; pGEX-GST-SBP)
# In short: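 Duplicate measurements used two independent batches of recombinant SBP-tagged TDP-43, which was captured on streptavidin beads at 5, 50 or 500 nM. The beads were incubated with 500 nM of an in vitro-transcribed 260-nt 3′ UTR oligo pool for 1 h at 4 °C in 25 mM Tris-HCl, 150 mM KCl, 3 mM MgCl2, BSA and SUPERase IN. After washing, biotin elution, reverse transcription, PCR amplification and sequencing, binding was expressed as R: each oligo's normalized read abundance in the bound sample over its abundance in input.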
row,Binder,binding signal
1,B1,6.15 R (bound/input frequency ratio)
2,B2,6.26 R (bound/input frequency ratio)
3,B3,5.77 R (bound/input frequency ratio)
4,B4,6.66 R (bound/input frequency ratio)
5,B5,6.8 R (bound/input frequency ratio)
6,B6,6.1 R (bound/input frequency ratio)
7,B7,0.856 R (bound/input frequency ratio)
8,B8,0.663 R (bound/input frequency ratio)
9,B9,0.449 R (bound/input frequency ratio)
